Compound activity deposited in PubChem by several laboratories.
A selection: hits, their analogues and other compounds. The true share with any hit is near 2.6%.
Rce1 inhib: yeast Rce1p protease inhibitors, primary screen, biochemical, fluorescence, cell-free homogeneous; yeast membranes, quenched prenylated peptide cleavage fluorescence; calls only; 290,000 compounds, 0.27% hits; AID 2563, 2010;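 active means fall in fluorescence gain of 50% or more versus controls, with final raw signal at or below 3038400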;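 further: plate controls were neutral control wells for no effect and wells lacking membranes for full effect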
ABHD5 PLIN5 PPI: ABHD5-PLIN5 interaction inhibitors, primary screen, cell lysate, split luciferase complementation, luminescence. 360,000 compounds, 0.78% hits. Split G. princeps luciferase complementation, 4 h. Perilipin-5 (Homo sapiens) + 1-acylglycerol-3-phosphate O-acyltransferase ABHD5 (Homo …. inhibition, % at 4 µM. AID 602281, 2012;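 active means inhibition above the mean inhibition across every tested compound plus 3 SD, cut at about 22% in these data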;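 further: 0% = DMSO only wells and the 100% control is not disclosed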
Target sequence (Q00G26 whole entry, looked up): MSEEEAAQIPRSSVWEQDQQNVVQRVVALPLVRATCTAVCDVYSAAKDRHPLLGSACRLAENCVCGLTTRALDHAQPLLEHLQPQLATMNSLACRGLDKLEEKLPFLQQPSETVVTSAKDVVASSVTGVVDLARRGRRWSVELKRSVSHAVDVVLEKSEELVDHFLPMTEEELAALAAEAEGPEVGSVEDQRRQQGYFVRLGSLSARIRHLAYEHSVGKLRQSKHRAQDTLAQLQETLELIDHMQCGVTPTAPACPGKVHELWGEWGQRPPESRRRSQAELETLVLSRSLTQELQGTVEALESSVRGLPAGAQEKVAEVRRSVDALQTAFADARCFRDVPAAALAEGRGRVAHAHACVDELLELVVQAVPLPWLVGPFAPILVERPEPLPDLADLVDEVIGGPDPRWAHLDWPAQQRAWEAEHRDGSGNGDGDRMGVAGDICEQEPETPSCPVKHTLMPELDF
Target sequence (Q8WTS1 whole entry, looked up): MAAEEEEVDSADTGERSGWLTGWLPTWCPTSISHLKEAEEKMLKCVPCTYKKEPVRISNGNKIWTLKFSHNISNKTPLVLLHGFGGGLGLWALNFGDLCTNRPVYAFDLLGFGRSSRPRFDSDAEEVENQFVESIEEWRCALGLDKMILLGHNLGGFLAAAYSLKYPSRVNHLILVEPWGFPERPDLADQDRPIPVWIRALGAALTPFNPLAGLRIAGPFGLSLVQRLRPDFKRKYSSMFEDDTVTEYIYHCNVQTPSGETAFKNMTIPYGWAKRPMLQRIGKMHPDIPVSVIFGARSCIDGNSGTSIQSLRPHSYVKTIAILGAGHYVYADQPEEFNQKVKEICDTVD
Granule exo inh: LAMP-1 surface exposure blockers, TALL-104 cells – cell-based, flow cytometry, MLPCN library, primary screen; TALL-104 LAMP-1 surface exposure; cells stimulated with thapsigargin and PMA; inhibition, % at 10 µM; 360,000 compounds, 0.66% hits; AID 651702, 2012;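 active means inhibition above about 55%, limit read from the data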
Platelet DG rel: inhibitors of platelet dense granule secretion, primary screen, cell-based, MLPCN, human platelets. human platelet-rich plasma, SFLLRN dense granule ATP release, luminescence. inhibition, %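 (compounds screened at 7.5 µM in platelet-rich plasma)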. 300,000 compounds, 0.22% hits;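 active means mean replicate score, as percent of positive control, at or above 50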
M18AAP inhibitor: PfM18AAP inhibitors, malaria aminopeptidase, primary screen, biochemical, QFRET, recombinant enzyme; 290,000 compounds, 1.2% hits; M18 aspartyl aminopeptidase (Plasmodium falciparum 3D7); H-Glu-NHMec fluorogenic cleavage; inhibition, % at 7.35 µM; AID 1822, 2009;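 active means inhibition above the campaign mean inhibition over all tested compounds plus 3 SD, cut at about 28% in these data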;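 further: 0% = plate median of test compound wells and 100% = 2 mM ZnCl2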
Active calls of the source: *.

`O=C(NCCN1CCOCC1)NC1(C(F)(F)F)Oc2ccccc2O1` gave Rce1 inhib inactive, ABHD5 PLIN5 PPI 2, Granule exo inh 0, Platelet DG rel -2 and M18AAP inhibitor 72*.
For Cc1c(CCC(=O)O)c(=O)oc2cc(OCc3cccc(F)c3)ccc12 the results were Rce1 inhib active, ABHD5 PLIN5 PPI -8, Granule exo inh -10, Platelet DG rel -9 and M18AAP inhibitor -1.
`COc1cc2c(cc1OC)-c1cc(Nc3ccccc3C)nc(=O)n1CC2` gave Rce1 inhib inactive, ABHD5 PLIN5 PPI -5, Granule exo inh -20, Platelet DG rel 93* and M18AAP inhibitor 5.
COc1ccccc1-[n+]1c(C)cc(/C=C2\Sc3ccccc3N2C)cc1C was read as Rce1 inhib inactive, ABHD5 PLIN5 PPI 13, Granule exo inh 45, Platelet DG rel -3 and M18AAP inhibitor 48*.
Screening COc1ccc(CC(=O)NN2C(=O)c3ccccc3C2=O)cc1 returned Rce1 inhib inactive, ABHD5 PLIN5 PPI -5, Granule exo inh -2, Platelet DG rel -8 and M18AAP inhibitor -1.
For CC(C)(C)c1ccc(/C=N/N2C(=O)CSC2=S)cc1 the results were Rce1 inhib inactive, ABHD5 PLIN5 PPI -11, Granule exo inh -9, Platelet DG rel 12 and M18AAP inhibitor 31*.
`Cc1cc(O)c(CN(C)C)c2c1C(=O)/C(=C/c1ccco1)O2` gave Rce1 inhib inactive, ABHD5 PLIN5 PPI 12, Granule exo inh -8, Platelet DG rel -2 and M18AAP inhibitor 31*.
For CCOc1ccc(S(=O)(=O)Nc2cc(Sc3ncn[nH]3)c3oc(=O)sc3c2)cc1 the results were Rce1 inhib inactive, Platelet DG rel -25 and M18AAP inhibitor 29*.
COc1cc(/C=C/C(=O)c2ccc(NS(=O)(=O)c3ccc(C)cc3)cc2)cc(OC)c1O was read as Rce1 inhib inactive, ABHD5 PLIN5 PPI 38*, Granule exo inh 1, Platelet DG rel 0 and M18AAP inhibitor 22.
Screening Cc1ccc2oc(=O)c(/C=C(\O)c3sc(C)nc3C)nc2c1 returned Rce1 inhib inactive, ABHD5 PLIN5 PPI -2, Granule exo inh 0, Platelet DG rel 4 and M18AAP inhibitor 29*.
`O=C(N/N=C/c1ccccc1F)c1ccccc1OCc1ccccc1` gave Rce1 inhib inactive, ABHD5 PLIN5 PPI 7, Granule exo inh 107*, Platelet DG rel -7 and M18AAP inhibitor 4.
c1coc(-c2nc(-c3ccco3)c(-c3ccco3)nc2-c2ccco2)c1 was read as ABHD5 PLIN5 PPI 64*, Platelet DG rel 12 and M18AAP inhibitor 60*.
`Cc1ccc(-c2ccc(C(=O)NCc3ccc(Cl)cc3)o2)c2ccccc12` gave Rce1 inhib inactive, ABHD5 PLIN5 PPI 22*, Granule exo inh 14, Platelet DG rel -5 and M18AAP inhibitor -13.
Screening Cc1ccc(-n2c(-c3cn(C)nc3C)n[nH]c2=S)cc1 returned Rce1 inhib inactive, Platelet DG rel 2 and M18AAP inhibitor 20.
Screening COc1ccc(/C=N/Nc2ncc(C(F)(F)F)cc2Cl)c(OC)c1OC returned Rce1 inhib inactive, ABHD5 PLIN5 PPI -2, Granule exo inh -1, Platelet DG rel -49 and M18AAP inhibitor 3.
`Cc1ccc(OCC(=O)Nc2ccon2)c([N+](=O)[O-])c1` gave Rce1 inhib inactive, ABHD5 PLIN5 PPI 5, Granule exo inh -2, Platelet DG rel 6 and M18AAP inhibitor -1.
`CC(=O)c1c(C)nc(-c2ccccc2)nc1N` gave Rce1 inhib active, ABHD5 PLIN5 PPI -3, Granule exo inh 0, Platelet DG rel 4 and M18AAP inhibitor -1.
For O=c1[nH]c2cc3c(cc2cc1CN(Cc1cccnc1)Cc1nnnn1Cc1ccco1)OCCO3 the results were Rce1 inhib inactive, ABHD5 PLIN5 PPI -24, Granule exo inh -4, Platelet DG rel -2 and M18AAP inhibitor 28*.
For N/C(=N/OC(=O)c1ccccc1Cl)c1nonc1N the results were Rce1 inhib inactive, ABHD5 PLIN5 PPI -4, Granule exo inh -1, Platelet DG rel 54* and M18AAP inhibitor 2.
COc1ccc(CCc2nnc(NS(C)(=O)=O)s2)cc1 was read as Rce1 inhib inactive, ABHD5 PLIN5 PPI -1, Granule exo inh 7, Platelet DG rel 7 and M18AAP inhibitor -3.
Screening CNC(=S)N/N=C/c1ccco1 returned Rce1 inhib inactive, ABHD5 PLIN5 PPI -5, Granule exo inh 0, Platelet DG rel 0 and M18AAP inhibitor 9.
CCSc1nc2cc(C(=O)OC)ccc2c(=O)n1CC was read as Rce1 inhib inactive, ABHD5 PLIN5 PPI -2, Granule exo inh 0, Platelet DG rel -7 and M18AAP inhibitor -1.
Screening O=C(NCC(=O)N(c1cccnc1)C(C(=O)NC1CCCC1)c1ccccc1F)c1ccco1 (configuration not stated) returned Rce1 inhib inactive, ABHD5 PLIN5 PPI 6, Granule exo inh 5, Platelet DG rel -3 and M18AAP inhibitor -4.
Screening COC(=O)c1ccc(N2CCN(C)CC2)c(NC(=O)COc2ccc(OC)cc2)c1 returned Rce1 inhib inactive, ABHD5 PLIN5 PPI 12, Granule exo inh 0, Platelet DG rel 4 and M18AAP inhibitor -11.
`COc1ccc(N2C(=O)C(Cl)=C(Nc3ccccc3O)C2=O)cc1` gave ABHD5 PLIN5 PPI 3, Granule exo inh -2, Platelet DG rel -2 and M18AAP inhibitor 29*.
CC(C)c1c(C(=O)N/N=C/c2c[nH]c3ccccc23)nnn1-c1nonc1N was read as Rce1 inhib active, ABHD5 PLIN5 PPI -3, Granule exo inh 13, Platelet DG rel -10 and M18AAP inhibitor -13.
Screening COc1ccccc1NC(=O)Cc1nnc(SCC(=O)Nc2nccs2)n1C returned Rce1 inhib active, ABHD5 PLIN5 PPI -3, Granule exo inh 12, Platelet DG rel 5 and M18AAP inhibitor -5.
Screening COc1ccccc1C1C(C#N)=C(N)Oc2cc(C)n(CCCn3ccnc3)c(=O)c21 (configuration not stated) returned Rce1 inhib inactive, ABHD5 PLIN5 PPI 2, Granule exo inh -4, Platelet DG rel 6 and M18AAP inhibitor 12.
For COCCn1nnnc1CN(CCc1ccccc1)Cc1cc2cc(OC)ccc2[nH]c1=O the results were Rce1 inhib inactive, ABHD5 PLIN5 PPI 6, Granule exo inh 0, Platelet DG rel 0 and M18AAP inhibitor 2.
For COc1ccc2c(c1)c1ncn(CCN3CCCCC3)c(=O)c1n2C the results were Rce1 inhib active, ABHD5 PLIN5 PPI 7, Granule exo inh 3, Platelet DG rel -3 and M18AAP inhibitor 1.
`Cc1cc(C)cc(-n2c(C)c3c(C)nnc(C)c3c2C)c1` gave Rce1 inhib inactive, ABHD5 PLIN5 PPI 4, Granule exo inh 1, Platelet DG rel -8 and M18AAP inhibitor 9.
For CSc1nncc(/C(C)=N\Nc2ccccc2C)n1 the results were Rce1 inhib inactive, ABHD5 PLIN5 PPI -4, Granule exo inh -3, Platelet DG rel -50 and M18AAP inhibitor 0.
